A selection: hits, their analogues and other compounds. The true share with any hit is near 6.5%.
HepG2 tox: qHTS for Inhibitors of TGF-b: Cytotox Counterscreen. Potency, µM (doses to about 46.1 µM), without a hit: top-dose activity change, negative = cytotoxicity, usual class: cytotoxic. HepG2 CAGA-GFP viability, ATP luminescence, 18 h. 410,000 compounds, 0.76% hits; note: potency is the fitted concentration of half-maximal effect
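CellTiter-Glo luminescence gave cytotoxicity after 18 hours at 37 degrees C. The cells were HepG2 CAGA-GFP in 1% FBS DMEM, stimulated with 500 pg/mL TGF-beta after compound addition. %Activity was normalised to no-cell wells (complete cell-killing) and DMSO (no toxicity), and curves were fitted and classified.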
HT1080 IDH1KD tx: qHTS for induction of synthetic lethality in tumor cells producing 2HG: qHTS for the HT-1080-IDH1KD cell line | HT-1080 IDH1 knockdown viability, ATP luminescence, 48 h | Potency, µM (highest dose often 46.1 µM), inactives show top-dose activity, negative = toxicity, usual class: cytotoxic | 360,000 compounds, 2% hits | AID 686971, 2013;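 note: potency is the fitted concentration of half-maximal effect; 0% = DMSO wells and -100% = cell-free medium wells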
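Luminescent ATP read-out (CellTiter-Glo, 10 min at room temperature) after 48 h compound exposure at 37 °C gave viability of IDH1-knockdown HT-1080 cells. Activity was normalised to DMSO and cell-free wells, then fitted as concentration-response curves.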
TGFb SMAD3 inh: qHTS for Inhibitors of TGF-b | HepG2 CAGA-GFP TGF-b/SMAD3 reporter, GFP fluorescence, 18 h; TGF-beta stimulated, 500 pg/mL final | Potency, µM (doses to about 46.1 µM), inactives show at the highest dose activity, negative = inhibition, usual class: inhibitors | 410,000 compounds, 1.2% hits; note: potency is the fitted concentration of half-maximal effect; % is set by controls: 0 for no effect and ±100 for the full control effect; nearly all actives have a fitted effect of over 65% in size
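Using HEPG2 CAGA-GFP reporter cells at 1000 cells/well, we pinned test compounds, stimulated with recombinant TGF-beta (500 pg/mL final) and measured total well GFP after 18 h.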
Giardia killer: Small Molecules that selectively kill Giardia lamblia: qHTS | 340,000 compounds, 0.15% hits | Giardia lamblia trophozoite viability | activity change, % at 7.66 µM, hits read low; in the data active = activity change below about -80%; inconclusive = between about -30% and that limit;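 note: parasites exposed to compound for two days anaerobically before the ATP read; % is set by controls: 0 for no effect and ±100 for the full control effect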
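Compounds were tested on trophozoites seeded at 100 cells/well and held 48 hrs at 37 deg C anaerobically. An ATP-based luminescent kit measured the remaining live cells.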
HT1080-NT tox: qHTS for induction of synthetic lethality in tumor cells producing 2HG: qHTS for the HT-1080-NT fibrosarcoma cell line; HT-1080-NT fibrosarcoma viability, CellTiter-Glo ATP luminescence, 48 h; Potency, µM (top dose mostly 46.1 µM), inactives show at the top dose activity, negative = less viability, actives largely listed as cytotoxic; 360,000 compounds, 1.6% hits; AID 686970, 2013;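 note: NT is the 2HG producing partner of a matched IDH1 knockdown line; potency is the fitted concentration of half-maximal effect; 0% = DMSO-treated cells and -100% = media-only wells without cells; nearly all actives have a fitted effect of over 55% in size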
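Toxicity toward the 2HG-producing NT line was scored as %Activity, normalised to DMSO and no-cell wells, from CellTiter-Glo luminescence after 48 hours' treatment.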
IL-1B inflam inh: qHTS for Inhibitors of Inflammasome Signaling: IL-1-beta AlphaLISA Primary Screen; THP-1 LPS/ATP IL-1B secretion, AlphaLISA, 16 h; stronger effect = lower value; activity change, % at 57.5 µM; 360,000 compounds, 4.7% hits; AID 743279, 2014; in the data active = activity change below about -50%; inconclusive = mostly about -30% to -49%; note: % is set by controls: 0 for no effect and ±100 for the full control effect
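Secreted IL-1B measured by AlphaLISA bead assay after 16 h compound exposure of THP-1 cells; compounds (final up to 57.5 uM) added 1 h before LPS (250 ng/mL) and ATP (1.25 mM) stimulation; lower signal means less secretion.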
An asterisk follows results filed as active; ? = inconclusive; . = not tested or not shown. Unless noted, calls come from the whole dose curve; as a rule, active = well fitted curve in the direction sought with a large enough effect; inconclusive = small, poorly fitted or top-dose-only effect, or another doubt; inactive = no such curve, though single readings can be large; an effect the other way counts as inactive or inconclusive.

SMILES	HepG2 tox	HT1080 IDH1KD tx	TGFb SMAD3 inh	Giardia killer	HT1080-NT tox	IL-1B inflam inh
CC1=C([N+](=O)[O-])C(c2cccc(Br)c2)C2=C(N1)c1ccccc1C2=O (stereo not given)	-32%	1.3µM*	?	-14	1.3µM*	-63*
CC1(C)Cc2cccc(OCC(=O)OCc3nnc(-c4ccccc4)o3)c2O1	0%	-3%	-10%	2	-2%	11
COc1cc(/C=C2\SC(=O)N(c3cccc(Cl)c3)C2=O)cc([N+](=O)[O-])c1O	-11%	-15%	-13%	?	-4%	0
O=C(Nc1ccccc1)N1CCC(c2nc(-c3ccc(S(=O)(=O)N4CCOCC4)cc3)no2)CC1	0%	7.9µM*	31%	-12	10µM*	42
O=C(c1ccc(Cl)c([N+](=O)[O-])c1)N1CCN(Cc2ccc3c(c2)OCO3)CC1	-35%	-5%	?	23	1%	-76*
NC(COCc1ccccc1)c1csc(NC(=O)Nc2cccc(Cl)c2)n1 (stereo not given)	-112%	?	?	.	?	-56*
CCn1c(Sc2ccc([N+](=O)[O-])cn2)nnc1-c1ccco1	-53%	18µM*	?	37	12µM*	-82*
Cc1cccc(CSC(Nc2ccc(F)cc2)=C(C#N)C#N)c1	-28%	-24%	5µM*	-14	?	-18
COc1ccc(CNC(=O)C[C@H]2C[C@H](C(=O)N3CCOCC3)[C@@]3(C)c4[nH]c5ccc(Cl)cc5c4CCN3C2=O)cc1OC	-23%	-1%	?	-17	0%	-1
O=C(CNS(=O)(=O)c1cccc(C(F)(F)F)c1)NC1CCCCCC1	-6%	2%	-3%	-2	9%	20
O=C(Nc1ccc(F)cc1)C(c1ccccc1)N1CCN(c2ccncc2)CC1 (stereo not given)	.	3%	.	.	-20%	-19
O=C(/C=C/c1ccncc1)c1ccc2c(c1)OCCO2	-88%	18µM*	?	?	?	-98*
Cc1ccc(NC(=O)CN(C)CC(=O)Nc2ccc(F)c(Cl)c2)cc1	-1%	-9%	?	4	6%	-29
O=C(Nc1cccc(/C=C/c2nc3ccccc3c(=O)[nH]2)c1)c1ccccc1Cl	-7%	?	-8%	-12	?	-52*
COc1ccc(OC)c(NC(=O)Cc2csc(NC(=O)Nc3ccccc3OC)n2)c1	-36%	-13%	-24%	5	-4%	9
O=C(NCc1ccccc1)C1c2ccccc2OCC(=O)N1CCc1ccccc1 (stereo not given)	.	9%	.	.	20%	11
Oc1c(Cl)cc(Cl)cc1CNc1ccccn1	4%	?	2%	13	-22%	?
Nc1c(C(=O)NCCN2CCOCC2)c2nc3ccccc3nc2n1CCc1ccccc1F	-57%	?	?	3	?	-63*
CC(OC(=O)c1ccccc1Nc1ccc(SC(F)F)cc1)C(N)=O (stereo not given)	-46%	-13%	?	26	-1%	-75*
O=C(OCCN1C(=O)c2cccc3c(N4CCOCC4)ccc(c23)C1=O)c1ccc(Cl)cc1Cl	4%	2.3µM*	50%	6	1.8µM*	9
Cc1ccc(-c2nc(NCCCO)c3ccccc3n2)cc1	-21%	?	-16%	0	?	?
CC1CN(C(=O)c2nn(C)cc2[N+](=O)[O-])CC(C)O1 (stereo not given)	3%	22%	6%	-2	19%	13
Cc1ccc2c(c1)C1CN(C)CCC1N2C(=O)COc1ccc(N(C)S(=O)(=O)c2cccs2)cc1 (stereo not given)	-18%	-18%	-25%	4	-29%	-11
COc1ccc(N2CCN(C(=O)c3[nH]c(C(F)(F)F)nc3-c3ccccc3)CC2)cc1	-5%	?	8%	.	-30%	21
COc1ccc(C(=O)/C=C/c2ccc(N3CCCCC3)c([N+](=O)[O-])c2)cc1	-2%	3%	?	-4	-2%	-101*
SMILES	HepG2 tox	HT1080 IDH1KD tx	TGFb SMAD3 inh	Giardia killer	HT1080-NT tox	IL-1B inflam inh
CC(=O)Nc1cccc(-c2csc(Nc3ccccn3)n2)c1	-36%	-25%	?	-1	?	-13
CCCCN=C1NN=C(c2ccc3c(c2)OCCO3)CS1	-24%	-14%	6%	-7	-19%	-63*
Cc1ccc(C2=NC(C)(C)N=C2SCC(=O)Nc2ccc(Cl)cc2)cc1	-19%	?	14%	-3	?	-106*
Clc1ccc(-c2nc(-c3ccccn3)no2)cc1Cl	-7%	?	-4%	?	-2%	23
CCOc1cc(C2C(C(=O)OC)=C(C)NC3=C2C(=O)c2ccccc23)ccc1OC (stereo not given)	-30%	.	0%	.	.	.
Cc1ccc2nc(C(C)(C)C)c(Cc3cccc(F)c3)n2c1	-23%	23µM*	?	.	16µM*	-5
Cc1ccc(Nc2nc(N)c3ccccc3n2)cc1C	-96%	?	?	-22	-27%	-97*
CCOC(=O)c1c(NC(=S)N2CCOCC2)sc2c1CCN(C(=O)OCC)C2	-95%	12µM*	?	-11	9.2µM*	.
COc1ccc(C(=O)C2CCCN(Cc3ccc4nonc4c3)C2)cc1F (stereo not given)	-4%	-6%	1%	-4	2%	-14
COC(=O)C1=C(C(=O)OC)C(C(=O)OC)C(C(=O)OC)C(C(=O)OC)(C(=O)OC)C(C(=O)OC)=C1C(=O)OC (stereo not given)	-41%	?	-28%	-6	-17%	-100*
CCCn1c(SCC(=O)NCc2ccc(F)cc2)n[nH]c1=O	5%	-3%	7%	10	14%	1
COc1ccc(NC(=O)c2ccc(NC(=O)c3ccco3)cc2)c(OC)c1	-5%	4%	-5%	17	7%	-50*
O=c1[nH]c2ccccc2nc1Cc1ccccc1	-14%	1%	-9%	9	-10%	0
O=C(NCC(c1cccs1)N1CCOCC1)c1cnc(Cl)c(Cl)c1 (stereo not given)	-4%	-2%	8%	18	?	-98*
COc1ccc(Nc2cccccc2=O)cc1	1%	14%	-12%	16	2%	?
Cc1cc2c(=O)n(Cc3ccco3)c(SCC(=O)N3CCCc4ccccc43)nc2s1	-11%	-23%	?	9	?	-67*
